# Reference: PubChem BioAssay AID1159580 (chemical genetic matrix, 2015)
# About 2,000 (36%) of roughly 5,500 compounds were called active. Roughly 18% stayed inconclusive and do not appear here. The list shows a part of the results. Unmarked numbers belong to inactive results. Rule as the data show it: active = normalized growth mostly below about 0.91 (no sharp cut-off); inconclusive = no clear call, values can overlap the other calls; inactive = mostly above about 0.92.
# Assay: chemical genetic growth profiling, strain panel (AID 1159580);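 also: tested at 20 µM; growth read once vehicle control cultures reached saturation at 30 °C; 1 = growth at the plate median or of vehicle wells; lower values mean less growth of the strain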
# Settings: growth OD
# [1] = S. cerevisiae deletion strains, locus YAL013W, strain DEP1, hits give low values
# [2] = S. cerevisiae deletion strains, locus YBR229C, strain ROT2, hits give low values
# [3] = S. cerevisiae deletion strains, locus YDL101C, strain DUN1, hits give low values
# [4] = S. cerevisiae deletion strains, locus YDR150W, strain NUM1, hits give low values
# [5] = S. cerevisiae deletion strains, locus YEL061C, strain CIN8, hits give low values
# [6] = S. cerevisiae deletion strains, locus YGR078C, strain PAC10, hits give low values
# [7] = S. cerevisiae deletion strains, locus YHR030C, strain SLT2, hits give low values
# [8] = S. cerevisiae deletion strains, locus YHR087W, strain rtc3, hits give low values
# [9] = S. cerevisiae deletion strains, locus YJR043C, strain POL32, hits give low values
# [10] = S. cerevisiae deletion strains, locus YJR075W, strain HOC1, hits give low values
# [11] = S. cerevisiae deletion strains, locus YKL190W, strain CNB1, hits give low values
# [12] = S. cerevisiae deletion strains, locus YLR039C, strain RIC1, hits give low values
# [13] = S. cerevisiae deletion strains, locus YLR058C, strain SHM2 (second series), hits give low values
# [14] = S. cerevisiae deletion strains, locus YLR085C, strain ARP6, hits give low values
# [15] = S. cerevisiae deletion strains, locus YLR262C, strain YPT6, hits give low values
# [16] = S. cerevisiae deletion strains, locus YML094W, strain GIM5, hits give low values
# [17] = S. cerevisiae deletion strains, locus YMR219W, strain ESC1, hits give low values
# [18] = S. cerevisiae deletion strains, locus YMR263W, strain SAP30, hits give low values
# [19] = S. cerevisiae deletion strains, locus YNL153C, strain GIM3, hits give low values
# [20] = S. cerevisiae deletion strains, locus YNL298W, strain CLA4 (second series), hits give low values
# [21] = S. cerevisiae deletion strains, locus YNL322C, strain KRE1, hits give low values
# [22] = S. cerevisiae deletion strains, locus YNR030W, strain Alg12, hits give low values
# [23] = S. cerevisiae deletion strains, locus YOL006C, strain TOP1, hits give low values
# [24] = S. cerevisiae deletion strains, locus YPL055C, strain LGE1, hits give low values
# [25] = S. cerevisiae deletion strains, locus YPL241C, strain CIN2, hits give low values
# [26] = S. cerevisiae deletion strains, locus YPR135W, strain CTF4, hits give low values
# [27] = S. cerevisiae deletion strains, locus YCL061C, strain MRC1, hits give low values
# [28] = S. cerevisiae deletion strains, locus YJL187C, strain SWE1, hits give low values
# [29] = S. cerevisiae deletion strains, locus YMR307W, strain GAS1, hits give low values
# [30] = S. cerevisiae strains, strain wild type, hits give low values
# [31] = S. cerevisiae deletion strains, locus YGR229C, strain SMI1, hits give low values
compound,measurement,setting,value
Cc1c(Br)sc2ccc(Cl)cc12,normalized growth,[1],0.987
same,normalized growth,[2],0.936
same,normalized growth,[3],0.96
same,normalized growth,"S. cerevisiae deletion strains, locus YDL134C, strain PPH21, hits give low values",0.849 (active)
same,normalized growth,[4],1.03
same,normalized growth,[5],0.909
same,normalized growth,[6],0.952
same,normalized growth,[7],0.294 (active)
same,normalized growth,[8],0.963
same,normalized growth,[9],1.05
same,normalized growth,[10],0.955
same,normalized growth,[11],0.959
same,normalized growth,[12],0.733 (active)
same,normalized growth,[13],0.952
same,normalized growth,[14],0.708 (active)
same,normalized growth,[15],0.709 (active)
same,normalized growth,[16],0.864 (active)
same,normalized growth,[17],0.948
same,normalized growth,[18],0.99
same,normalized growth,[19],0.98
same,normalized growth,[20],0.782 (active)
same,normalized growth,[21],0.976
same,normalized growth,[22],0.926
same,normalized growth,[23],0.891
same,normalized growth,[24],1.04
same,normalized growth,[25],0.939
same,normalized growth,[26],0.953
Cc1csc2ccc(Cl)cc12,normalized growth,[1],0.994
same,normalized growth,[2],0.998
same,normalized growth,[27],1.01
same,normalized growth,[3],1.02
same,normalized growth,[4],0.993
same,normalized growth,[5],1.01
same,normalized growth,[6],0.998
same,normalized growth,[7],1.07
same,normalized growth,[8],0.999
same,normalized growth,[28],1.02
same,normalized growth,[9],1
same,normalized growth,[10],0.98
same,normalized growth,[11],1.01
same,normalized growth,[12],1.07
same,normalized growth,[13],1
same,normalized growth,[14],1.03
same,normalized growth,[15],1.04
same,normalized growth,[16],1.01
same,normalized growth,[17],1
same,normalized growth,[18],1.01
same,normalized growth,[29],1.07
same,normalized growth,[19],1.02
same,normalized growth,[20],1.06
same,normalized growth,[21],1.01
same,normalized growth,[22],1.03
same,normalized growth,[24],0.996
same,normalized growth,[25],1.02
same,normalized growth,[26],1
same,normalized growth,[30],1.01
NC(N)=[N+]1CCc2ccccc2C1,normalized growth,"S. cerevisiae deletion strains, locus YAL040C, strain CLN3, hits give low values",0.966
same,normalized growth,"S. cerevisiae deletion strains, locus YCL061C, strain MRC1 (second series), hits give low values",0.989
same,normalized growth,[4],1
same,normalized growth,"S. cerevisiae deletion strains, locus YDR363W, strain ESC2, hits give low values",0.904
same,normalized growth,"S. cerevisiae deletion strains, locus YER002W, strain NOP16, hits give low values",0.982
same,normalized growth,[31],0.962
same,normalized growth,[18],0.988
same,normalized growth,[29],1
same,normalized growth,"S. cerevisiae deletion strains, locus YNL128W, strain TEP1, hits give low values",0.992
same,normalized growth,[19],1
same,normalized growth,"S. cerevisiae deletion strains, locus YNL175C, strain NOP13, hits give low values",0.991
same,normalized growth,"S. cerevisiae deletion strains, locus YNL197C, strain WHI3, hits give low values",0.984
same,normalized growth,"S. cerevisiae deletion strains, locus YNL224C, strain SQS1, hits give low values",1.01
same,normalized growth,[21],0.972
same,normalized growth,"S. cerevisiae deletion strains, locus YOR083W, strain WHI5 (second series), hits give low values",0.969
same,normalized growth,[24],0.944
COc1cc(OC)nc(N)n1,normalized growth,[1],1.02
same,normalized growth,[2],0.958
same,normalized growth,[27],1.03
same,normalized growth,[3],1.04
same,normalized growth,[4],1.03
same,normalized growth,[5],1
same,normalized growth,[6],1.03
same,normalized growth,[31],0.979
same,normalized growth,[7],1.06
same,normalized growth,[8],0.974
same,normalized growth,[28],1.02
same,normalized growth,[9],1.06
same,normalized growth,[10],1.01
same,normalized growth,[11],0.992
same,normalized growth,[12],0.946
same,normalized growth,[13],0.991
same,normalized growth,[14],0.949
same,normalized growth,[15],0.96
same,normalized growth,[16],0.986
same,normalized growth,[17],0.98
same,normalized growth,[18],1.02
same,normalized growth,[19],1.02
same,normalized growth,[20],0.99
same,normalized growth,[21],0.988
same,normalized growth,[22],0.999
same,normalized growth,[23],1.01
same,normalized growth,[24],1.02
same,normalized growth,[25],1.02
same,normalized growth,[26],1.06
same,normalized growth,[30],0.985
O=C1ON=C(CSc2ccccc2)/C1=C/c1ccc(Cl)cc1,normalized growth,[1],0.0593 (active)
same,normalized growth,[2],0.0605 (active)
same,normalized growth,[3],0.0787 (active)
same,normalized growth,[4],0.0599 (active)
same,normalized growth,[5],0.215 (active)
same,normalized growth,[6],0.0528 (active)
same,normalized growth,[31],0.522 (active)
same,normalized growth,[7],0.0755 (active)
same,normalized growth,[8],0.0592 (active)
same,normalized growth,[9],0.0516 (active)
same,normalized growth,[10],0.0832 (active)
same,normalized growth,[11],0.201 (active)
same,normalized growth,[12],0.283 (active)
same,normalized growth,[13],0.0598 (active)
same,normalized growth,[14],0.0742 (active)
same,normalized growth,[15],0.324 (active)
same,normalized growth,[16],0.343 (active)
same,normalized growth,[17],0.0677 (active)
same,normalized growth,[18],0.0516 (active)
same,normalized growth,[19],0.0589 (active)
same,normalized growth,[20],0.155 (active)
same,normalized growth,[21],0.0609 (active)
same,normalized growth,[22],0.101 (active)
same,normalized growth,[24],0.0724 (active)
same,normalized growth,[25],0.0913 (active)
same,normalized growth,[26],0.161 (active)
same,normalized growth,[30],0.337 (active)
